A structure can be active in one record and inactive in another. Active and inactive are the calls of the source. Rule for the calls: active = hit-call score of the fitted dose curve at least 0.9, where 1 is the maximum; inactive = score below 0.9.
Read-out: Vascular cell adhesion molecule 1 (VCAM1), VCAM1 (gene 7412)
Assay: BSK_CASM3C_VCAM1: BioMAP Diversity Plus: CASM3C Assay for Vascular cell adhesion molecule 1 (VCAM1) Biomarker Activity (AID 2283055);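 note: VCAM-1 protein level quantified by ELISA on the cells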
Conditions: primary human coronary artery smooth muscle cells; actives raise or lower the signal

Q: For `CC1COc2ccccc2N1C(=O)C(Cl)Cl` (stereo not given), which AC50 is on record?
A: 10.2 µM (active)

Q: `CC(C)(COC(=O)c1ccccc1)COC(=O)c1ccccc1` was tested. Which outcome did it give?
A: inactive

Q: With `CC(C)c1ccc(C(C)C)cc1` as the compound, how does the AC50 read?
A: 32.6 µM (active)

Q: Which outcome does the source give for `CCC(=O)OCc1ccccc1` here?
A: inactive

Q: Which outcome does the source give for `CC(=O)OCCC(C)CC(C)(C)C` (stereo not given) here?
A: inactive

Q: With `CC1CCC(C(C)CS)CC1S` (stereo not given) as the compound, how does the AC50 read?
A: 28.8 µM (active)

Q: What does the source list for `CC(=O)[C@H]1CC[C@H]2[C@@H]3CC=C4C[C@@H](O)CC[C@]4(C)[C@H]3CC[C@]12C`?
A: AC50: 9.48 µM (active); outcome: inactive

Read-out: Collagen III, COL3A1 (gene 1281)
Assay: BSK_hDFCGF_CollagenIII: BioMAP Diversity Plus: hDFCGF Assay for Collagen III Biomarker Activity (AID 2283056)
Conditions: primary human foreskin fibroblasts; actives raise or lower the signal
Procedure, shortened: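 ELISA read-out of collagen III from human skin fibroblast cultures sampled 24 h post-dosing. Values were derived by bidirectional fitting relative to the DMSO vehicle control.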

Q: `CCn1c2ccccc2c2cc(N)ccc21` was tested. Which outcome did it give?
A: inactive

Q: `Cc1ccc(Nc2ccc(O)c3c2C(=O)c2ccccc2C3=O)cc1` was tested. Which outcome did it give?
A: inactive

Q: How did the AC50 turn out when `Cc1ccc(O)c(C(C)(C)C)c1` was run?
A: 30.4 µM (active)

Q: For `CCCCCCCCCCCCCCCCCC(=O)OCC(CC)CCCC` (stereo not given), which outcome is on record?
A: inactive

Q: `CCCCC(CC)COCCC#N` (stereo not given) was tested. Which AC50 did it give?
A: 24.1 µM (active)

Q: With `C[C@H]1C[C@@H]2[C@H]([C@@H](O)C[C@@]3(C)[C@H]2CC[C@]3(O)C(=O)CO)[C@@]2(C)C=CC(=O)C=C12` as the compound, how does the outcome read?
A: inactive

Q: How did the outcome turn out when `O=P(c1ccccc1)(c1ccccc1)c1ccccc1` was run?
A: inactive

Q: Which outcome does the source give for `CC(C)Oc1ccccc1O` here?
A: inactive

Q: Which outcome does the source give for `CC(=O)/C=C/C1=C(C)CCCC1(C)C` here?
A: inactive

Q: What does the source list for `CC[Si](OC(C)=O)(OC(C)=O)OC(C)=O`?
A: AC50: 5.47 µM (active); outcome: inactive

Q: Which outcome does the source give for `CNC[C@H](O)c1cccc(O)c1` here?
A: inactive

Q: For `O=[N+]([O-])c1cc(C(F)(F)F)ccc1Cl`, which outcome is on record?
A: inactive

Q: Which outcome does the source give for `CCCCCCCCCC=O` here?
A: inactive

Q: `COc1cc(C=O)ccc1OC(=O)C(C)C` was tested. Which outcome did it give?
A: inactive

Q: For `Nc1cc([N+](=O)[O-])ccc1O`, which outcome is on record?
A: inactive

Q: With `CCc1c(C)cc(N)c(CC)c1N` as the compound, how does the outcome read?
A: inactive

Q: With `C=C(C)C(=O)O[C@H]1C[C@@H]2CC[C@@]1(C)C2(C)C` as the compound, how does the AC50 read?
A: 20 µM (active)

Q: `CC(=O)O[C@]1(C(C)=O)CC[C@H]2[C@@H]3C[C@H](C)C4=CC(=O)CC[C@]4(C)[C@H]3CC[C@@]21C` was tested. Which outcome did it give?
A: inactive

Q: For `CC1COc2ccccc2N1C(=O)C(Cl)Cl` (stereo not given), which AC50 is on record?
A: 0.0289 µM (active)

Q: With `CC(C)(COC(=O)c1ccccc1)COC(=O)c1ccccc1` as the compound, how does the AC50 read?
A: 16.7 µM (active)

Q: Which outcome does the source give for `CC(C)c1ccc(C(C)C)cc1` here?
A: inactive

Q: For `CCC(=O)OCc1ccccc1`, which outcome is on record?
A: inactive

Q: `CC(=O)OCCC(C)CC(C)(C)C` (stereo not given) was tested. Which outcome did it give?
A: inactive

Q: With `CC1CCC(C(C)CS)CC1S` (stereo not given) as the compound, how does the AC50 read?
A: 4.29 µM (active)

Q: `CC(=O)[C@H]1CC[C@H]2[C@@H]3CC=C4C[C@@H](O)CC[C@]4(C)[C@H]3CC[C@]12C` was tested. Which AC50 did it give?
A: 5.69 µM (active)

Q: And the outcome?
A: inactive

Read-out: Epidermal growth factor receptor (EGFR), EGFR (gene 1956)
Assay: BSK_hDFCGF_EGFR: BioMAP Diversity Plus: hDFCGF Assay for Epidermal growth factor receptor (EGFR) Biomarker Activity (AID 2283057)
Conditions: primary human foreskin fibroblasts; actives raise or lower the signal
Procedure, shortened: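 Primary human foreskin fibroblasts were exposed to compound for 24 h, after which cell-surface EGFR was quantified by ELISA. Activity was fitted bidirectionally against the DMSO negative control as baseline.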

Q: `CCn1c2ccccc2c2cc(N)ccc21` was tested. Which outcome did it give?
A: inactive

Q: How did the outcome turn out when `Cc1ccc(Nc2ccc(O)c3c2C(=O)c2ccccc2C3=O)cc1` was run?
A: inactive

Q: With `Cc1ccc(O)c(C(C)(C)C)c1` as the compound, how does the outcome read?
A: inactive

Q: With `CCCCCCCCCCCCCCCCCC(=O)OCC(CC)CCCC` (stereo not given) as the compound, how does the outcome read?
A: inactive

Q: Which outcome does the source give for `CCCCC(CC)COCCC#N` (stereo not given) here?
A: inactive

Q: For `C[C@H]1C[C@@H]2[C@H]([C@@H](O)C[C@@]3(C)[C@H]2CC[C@]3(O)C(=O)CO)[C@@]2(C)C=CC(=O)C=C12`, which outcome is on record?
A: inactive

Q: With `O=P(c1ccccc1)(c1ccccc1)c1ccccc1` as the compound, how does the outcome read?
A: inactive

Q: With `CC(C)Oc1ccccc1O` as the compound, how does the outcome read?
A: inactive

Q: `CC(=O)/C=C/C1=C(C)CCCC1(C)C` was tested. Which outcome did it give?
A: inactive

Q: With `CC[Si](OC(C)=O)(OC(C)=O)OC(C)=O` as the compound, how does the outcome read?
A: inactive

Q: Which outcome does the source give for `CNC[C@H](O)c1cccc(O)c1` here?
A: inactive

Q: `O=[N+]([O-])c1cc(C(F)(F)F)ccc1Cl` was tested. Which outcome did it give?
A: inactive

Q: With `CCCCCCCCCC=O` as the compound, how does the outcome read?
A: inactive

Q: How did the outcome turn out when `COc1cc(C=O)ccc1OC(=O)C(C)C` was run?
A: inactive

Q: With `Nc1cc([N+](=O)[O-])ccc1O` as the compound, how does the outcome read?
A: inactive

Q: Which outcome does the source give for `CCc1c(C)cc(N)c(CC)c1N` here?
A: inactive

Q: How did the AC50 turn out when `C=C(C)C(=O)O[C@H]1C[C@@H]2CC[C@@]1(C)C2(C)C` was run?
A: 29.4 µM (active)

Q: `CC(=O)O[C@]1(C(C)=O)CC[C@H]2[C@@H]3C[C@H](C)C4=CC(=O)CC[C@]4(C)[C@H]3CC[C@@]21C` was tested. Which outcome did it give?
A: inactive

Q: For `CC1COc2ccccc2N1C(=O)C(Cl)Cl` (stereo not given), which outcome is on record?
A: inactive

Q: With `CC(C)(COC(=O)c1ccccc1)COC(=O)c1ccccc1` as the compound, how does the outcome read?
A: inactive

Q: With `CC(C)c1ccc(C(C)C)cc1` as the compound, how does the outcome read?
A: inactive

Q: With `CCC(=O)OCc1ccccc1` as the compound, how does the outcome read?
A: inactive

Q: How did the outcome turn out when `CC(=O)OCCC(C)CC(C)(C)C` (stereo not given) was run?
A: inactive

Q: Which outcome does the source give for `CC1CCC(C(C)CS)CC1S` (stereo not given) here?
A: inactive

Q: For `CC(=O)[C@H]1CC[C@H]2[C@@H]3CC=C4C[C@@H](O)CC[C@]4(C)[C@H]3CC[C@]12C`, which outcome is on record?
A: inactive

Read-out: Interleukin-8 (IL8), CXCL8 (gene 3576)
Assay: BSK_hDFCGF_IL8: BioMAP Diversity Plus: hDFCGF Assay for Interleukin-8 (IL8) Biomarker Activity (AID 2283058)
Conditions: primary human foreskin fibroblasts; actives raise or lower the signal
Procedure, shortened: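 Cells used are human skin primary fibroblasts. Chemical is added, cultures run 24 h, then IL-8 is quantified by ELISA, and gain or loss versus DMSO control is fitted in both directions.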

Q: Which outcome does the source give for `CCn1c2ccccc2c2cc(N)ccc21` here?
A: inactive

Q: For `Cc1ccc(Nc2ccc(O)c3c2C(=O)c2ccccc2C3=O)cc1`, which outcome is on record?
A: inactive

Q: With `Cc1ccc(O)c(C(C)(C)C)c1` as the compound, how does the outcome read?
A: inactive

Q: How did the outcome turn out when `CCCCCCCCCCCCCCCCCC(=O)OCC(CC)CCCC` (stereo not given) was run?
A: inactive

Q: For `CCCCC(CC)COCCC#N` (stereo not given), which outcome is on record?
A: inactive

Q: `C[C@H]1C[C@@H]2[C@H]([C@@H](O)C[C@@]3(C)[C@H]2CC[C@]3(O)C(=O)CO)[C@@]2(C)C=CC(=O)C=C12` was tested. Which outcome did it give?
A: inactive

Q: How did the outcome turn out when `O=P(c1ccccc1)(c1ccccc1)c1ccccc1` was run?
A: inactive

Q: For `CC(C)Oc1ccccc1O`, which outcome is on record?
A: inactive

Q: With `CC(=O)/C=C/C1=C(C)CCCC1(C)C` as the compound, how does the outcome read?
A: inactive

Q: Which outcome does the source give for `CC[Si](OC(C)=O)(OC(C)=O)OC(C)=O` here?
A: inactive

Q: How did the outcome turn out when `CNC[C@H](O)c1cccc(O)c1` was run?
A: inactive

Q: For `O=[N+]([O-])c1cc(C(F)(F)F)ccc1Cl`, which outcome is on record?
A: inactive

Q: Which outcome does the source give for `CCCCCCCCCC=O` here?
A: inactive

Q: Which outcome does the source give for `COc1cc(C=O)ccc1OC(=O)C(C)C` here?
A: inactive

Q: How did the outcome turn out when `Nc1cc([N+](=O)[O-])ccc1O` was run?
A: inactive

Q: For `CCc1c(C)cc(N)c(CC)c1N`, which outcome is on record?
A: inactive

Q: With `C=C(C)C(=O)O[C@H]1C[C@@H]2CC[C@@]1(C)C2(C)C` as the compound, how does the AC50 read?
A: 35.3 µM (active)

Q: `CC(=O)O[C@]1(C(C)=O)CC[C@H]2[C@@H]3C[C@H](C)C4=CC(=O)CC[C@]4(C)[C@H]3CC[C@@]21C` was tested. Which outcome did it give?
A: inactive

Q: How did the outcome turn out when `CC1COc2ccccc2N1C(=O)C(Cl)Cl` (stereo not given) was run?
A: inactive

Q: Which outcome does the source give for `CC(C)(COC(=O)c1ccccc1)COC(=O)c1ccccc1` here?
A: inactive

Q: With `CC(C)c1ccc(C(C)C)cc1` as the compound, how does the outcome read?
A: inactive

Q: With `CCC(=O)OCc1ccccc1` as the compound, how does the outcome read?
A: inactive

Q: How did the outcome turn out when `CC(=O)OCCC(C)CC(C)(C)C` (stereo not given) was run?
A: inactive

Q: For `CC1CCC(C(C)CS)CC1S` (stereo not given), which AC50 is on record?
A: 28 µM (active)

Q: `CC(=O)[C@H]1CC[C@H]2[C@@H]3CC=C4C[C@@H](O)CC[C@]4(C)[C@H]3CC[C@]12C` was tested. Which outcome did it give?
A: inactive

Source: PubChem BioAssay (EPA / NIEHS)
